An excerpt weighted towards active compounds, which were near 3.5% of everything screened.
MITF primary: inhibitors of human MITF; AlphaScreen MITF homodimerization, bead proximity signal; 650,000 compounds, 0.91% hits; inhibition, % at 2.6 µM; AID 1259374; in the data active = inhibition above about 50%;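 note: 0% = vehicle wells with protein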
Target sequence (O75030 whole entry, looked up): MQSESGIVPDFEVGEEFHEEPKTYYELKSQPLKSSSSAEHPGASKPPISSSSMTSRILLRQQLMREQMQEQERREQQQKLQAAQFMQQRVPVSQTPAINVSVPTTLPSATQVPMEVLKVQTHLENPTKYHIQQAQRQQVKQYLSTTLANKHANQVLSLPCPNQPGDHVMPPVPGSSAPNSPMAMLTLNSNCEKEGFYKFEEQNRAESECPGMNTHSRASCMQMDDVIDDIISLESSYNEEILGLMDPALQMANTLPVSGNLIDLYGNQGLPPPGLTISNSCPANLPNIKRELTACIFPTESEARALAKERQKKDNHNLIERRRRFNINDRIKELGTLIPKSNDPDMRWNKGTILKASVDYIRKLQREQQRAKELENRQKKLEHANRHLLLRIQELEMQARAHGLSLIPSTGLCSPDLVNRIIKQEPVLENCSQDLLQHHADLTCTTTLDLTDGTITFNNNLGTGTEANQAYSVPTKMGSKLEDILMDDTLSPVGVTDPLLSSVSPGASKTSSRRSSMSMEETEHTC
FBW7 activator: activators of human E3 ligase FBW7; AlphaScreen FBW7–phospho-cyclin E peptide binding, activator screen; normalized activity (activation), % at 26.1 µM; 650,000 compounds, 0.13% hits; in the data active = normalized activity above about 1.9%;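 note: purified mutant Fbw7 with reduced substrate affinity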
GPR151 activ: activators of human GPR151 | 650,000 compounds, 1% hits | Q8TDV0 | activation, % at 11.2 µM | PathHunter beta-arrestin GPR151 cells, luminescence; in the data active = activation above about 4.9%;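 note: 0% = median of compound wells and 100% = cells with positive control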
TEAD-YAP block: TEAD-YAP interaction inhibition. HEK-TIYL cells, TEAD-Gal4/YAP UAS-luciferase luminescence. inhibition, % at 9.12 µM. 640,000 compounds, 1.4% hits; in the data active = inhibition above about 32%;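 note: 0% = median of test compound wells and 100% = reference inhibitor wells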
* hit, by the source's call.

SMILES	MITF primary	FBW7 activator	GPR151 activ	TEAD-YAP block
Oc1c(Br)cc(CN2CCOCC2)c2cccnc12	102*	-1	0	75*
CCCCOC(=O)CSC1=C(C#N)C(c2ccccc2)C(C(=O)Nc2ccccc2C)=C(C)N1 (stereo unspecified)	22	0	0	7
Cc1cccc(NC(=O)C2CCN(c3ccc(-c4cccs4)nn3)CC2)n1	19	0	-10	55*
CC(=O)Oc1ccc(C(=O)N2CCN(c3cccc(C)c3C)CC2)cc1	7	0	1	51*
O=C1NC2(CCN(C(=O)CCc3ccccc3)CC2)Oc2ccccc21	11	0	0	-6
COc1ccc(C(=O)NNC(=O)c2ccc([N+](=O)[O-])cc2Cl)c(OC)c1	12	0	0	4
CCCCCOc1ccc(CSc2nncn2N)cc1	2	2	1	-79
Cc1ccnc(NC(c2ccccn2)c2ccc3cccnc3c2O)c1 (stereo unspecified)	70*	-1	-1	71*
CCc1ccc2nc(SCC(N)=O)c(C#N)cc2c1	-9	0	1	50*
Cc1cccc(N(C)c2ccnc3c(-c4cccc(N)c4)cnn23)c1	17	0	1	-4
O=C1NC(=S)N(Cc2ccco2)C(=O)/C1=C\N1CCOCC1	75*	0	-1	-6
COc1ccc(CNCc2ccco2)cc1OCc1ccccc1	41	0	-1	-12
O=C(Nc1ccc2c(c1)oc1ccccc12)c1cccc(C(F)(F)F)c1	6	0	0	3
Cc1ccccc1NC(=O)c1sc2nc3c(cc2c1N)C(=O)CCC3	2	0	2	39*
CN1CCN(CCOCCOc2ccccc2Br)CC1	30	0	-1	-1
CCOCCOC(=O)c1ccc(NC(=O)COc2ccc(OC)cc2)cc1	3	-1	0	9
C=CCc1cccc2cc(C(=O)Nc3cccc(O)c3)c(=O)oc12	19	0	-1	58*
O=C(Nc1ccc(Cc2ccncc2)cc1)c1ccc(Br)cc1	6	0	3	39*
Cc1nn(-c2ccccc2)c(Cl)c1/C=N/Nc1ncnc(N)c1[N+](=O)[O-]	2	0	2	32*
Cc1cc(CN(C)C(=O)CC2(c3ccccc3C)CC(=O)N(Cc3ccccc3)C2=O)n[nH]1 (stereo unspecified)	14	1	0	1
CCC(/C=C1\Sc2ccccc2N1CC)=C\c1sc2ccccc2[n+]1CC	44	0	0	82*
Cc1nc(C)n(-c2ccc(Nc3cc(-c4cnn(C)c4)ccn3)cc2)n1	8	1	-1	20
CCN(CC)c1ccc(/C=C/C23NC(=O)CCN2c2ccc(C)cc2C3(C)C)cc1 (stereo unspecified)	40	-1	2	52*
O=C(NCC(c1cccs1)N1CCOCC1)c1ccc([N+](=O)[O-])o1 (stereo unspecified)	3	0	1	55*
O=C1CCCC2=C1C(c1cccc(Br)c1)Nc1ccccc1N2 (stereo unspecified)	14	0	0	-2
SMILES	MITF primary	FBW7 activator	GPR151 activ	TEAD-YAP block
Cc1cc(C)c(NC(=O)C(=O)NCCO)c(C)c1	-4	0	1	-4
COc1ccc(-c2nc(Nc3ccc(N4CCOCC4)cc3)c3ncn(-c4ccsc4)c3n2)cn1	-2	0	-1	45*
O=C(NCC1CCCN(Cc2cccn2-c2cccnc2)C1)c1n[nH]c2ccccc12 (stereo unspecified)	-2	0	-2	-7
O=C(Nc1ccc2oc(-c3cccc(Cl)c3Cl)nc2c1)c1cc([N+](=O)[O-])ccc1Cl	-2	0	0	9
CCCCNC(=O)/C(=C/c1ccco1)NC(=O)c1ccc(I)cc1	14	0	1	15
O=C(NCCO)C(=O)NCC(c1ccco1)S(=O)(=O)c1ccc(Cl)cc1 (stereo unspecified)	4	0	1	-3
Cc1ccc(Cl)c(OCCN2CCNCC2)c1	5	0	0	-9
Cc1ccc2nc(-c3ccc(NC(=O)CSc4nnc(N)s4)cc3)sc2c1	-7	0	-2	59*
CCOC(=O)C1CCCc2c1[nH]c1ccc(Cl)cc21 (stereo unspecified)	12	1	2	39*
COc1ccc(O)c(/C=N/N=C2/NC(=O)C(C)S2)c1 (stereo unspecified)	-7	0	-8	68*
CN(C)c1ccc(-c2nc3ccccc3c(=O)[nH]2)cc1	7	0	-7	72*
CCOC(=O)c1cnc(Nc2nc3ccccc3o2)nc1C	-1	0	-2	44*
CC(C)CCNC(=O)CN(C(=O)c1snc(C(N)=O)c1N)c1ccccc1F	2	2.1*	1	0
COc1ccc(C(=O)COC(=O)CCC(=O)Nc2ccc(Cl)c(Cl)c2)cc1	-6	0	2	2

Screens: PubChem, The Scripps Research Institute Molecular Screening Center
